Values joined by “and” are separate entries in the source; they are usually repeats but may differ in a detail not shown here. Equal values may be shown once. About 2,000 (36%) of roughly 5,500 compounds were called active. Another 18% or so got no clear call; they are omitted. Rule as the data show it: active = normalized growth mostly below about 0.91 (no sharp cut-off); inconclusive = no clear call, values can overlap the other calls; inactive = mostly above about 0.92. Some of the results follow.
Experiment: chemical genetic growth profiling, strain panel (AID 1159580);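 also: tested at 20 µM; growth read once vehicle control cultures reached saturation at 30 °C; 1 = growth at the plate median or of vehicle wells; lower values mean less growth of the strain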
Details: S. cerevisiae deletion strains, growth OD

Measured: normalized growth

CC1Cc2ccccc2N1NC(=O)c1ccc(Cl)c(S(N)(=O)=O)c1 (centres undefined)
inactive: locus YAL013W, strain DEP1, active compounds read low 1.01 | locus YAL021C, strain ccr4, active compounds read low 1 | locus YAL026C, strain drs2, active compounds read low 1 | locus YAL030W, strain snc1, active compounds read low 0.998 | locus YBL061C, strain skt5, active compounds read low 0.999 | locus YBR009C, strain hhf1, active compounds read low 0.996 | locus YBR021W, strain FUR4, active compounds read low 1.01 | locus YBR023C, strain chs3, active compounds read low 1 | locus YBR171W, strain sec66, active compounds read low 0.997 | locus YBR229C, strain ROT2, active compounds read low 1.01 | locus YBR231C, strain swc5, active compounds read low 0.978 | locus YBR279W, strain paf1, active compounds read low 1 | locus YCL011C, strain gbp2, active compounds read low 1.01 | locus YCL016C, strain dcc1, active compounds read low 0.996 | locus YCL029C, strain bik1, active compounds read low 1.01 | locus YCL061C, strain MRC1, active compounds read low 1.01 | locus YCL069W, strain vba3, active compounds read low 0.991 | locus YCR088W, strain abp1, active compounds read low 1.01 | locus YDL005C, strain med2, active compounds read low 0.999 | locus YDL035C, strain GPR1, active compounds read low 1.02 | locus YDL040C, strain nat1, active compounds read low 0.997 | locus YDL074C, strain BRE1, active compounds read low 1.02 | locus YDL101C, strain DUN1, active compounds read low 1.01 | locus YDL134C, strain PPH21, active compounds read low 1.03 | locus YDL185W, strain tfp1, active compounds read low 0.989 | locus YDL192W, strain arf1, active compounds read low 0.999 | locus YDR001C, strain nth1, active compounds read low 1 | locus YDR069C, strain doa4, active compounds read low 1 | locus YDR101C, strain arx1, active compounds read low 1.02 | locus YDR137W, strain rgp1, active compounds read low 1.01 | locus YDR159W, strain sac3, active compounds read low 0.992 | locus YDR162C, strain NBP2, active compounds read low 1.01 | locus YDR195W, strain ref2 0.979 | locus YDR297W, strain sur2, active compounds read low 0.998 | locus YDR318W, strain mcm21, active compounds read low 0.991 | locus YDR334W, strain swr1, active compounds read low 1.01 | locus YDR335W, strain msn5, active compounds read low 1 | locus YDR388W, active compounds read low 1 | locus YDR392W, strain spt3, active compounds read low 0.973 | locus YDR502C, strain sam2, active compounds read low 1 | locus YEL003W, strain gim4, active compounds read low 1 | locus YEL037C, strain rad23, active compounds read low 1 | locus YEL061C, strain CIN8 (second series), active compounds read low 0.999 | locus YEL061C, strain CIN8, active compounds read low 1.01 | locus YER015W, strain faa2, active compounds read low 1.01 | locus YER016W, strain bim1, active compounds read low 0.995 | locus YER110C, active compounds read low 0.996 | locus YER111C, strain swi4, active compounds read low 1 | locus YER155C, strain BEM2 (second series), active compounds read low 1.01 | locus YER155C, strain BEM2, active compounds read low 1.01 | locus YER167W, strain BCK2, active compounds read low 1.01 | locus YFR010W, strain ubp6, active compounds read low 1 | locus YGL078C, strain dbp3, active compounds read low 1 | locus YGL086W, strain mad1, active compounds read low 1.01 | locus YGL167C, strain pmr1, active compounds read low 1 | locus YGL173C, strain kem1, active compounds read low 1.01 | locus YGL227W, strain vid30, active compounds read low 0.999 | locus YGL240W, strain doc1, active compounds read low 0.996 | locus YGL248W, strain PDE1, active compounds read low 1.01 | locus YGL253W, strain hxk2, active compounds read low 0.993 | locus YGR078C, strain PAC10, active compounds read low 1.01 | locus YGR135W, strain pre9, active compounds read low 0.972 | locus YGR229C, strain SMI1, active compounds read low 1.02 | locus YGR252W, strain gcn5, active compounds read low 0.938 | locus YHR013C, strain ard1, active compounds read low 1.02 | locus YHR027C, strain rpn1, active compounds read low 1.01 | locus YHR030C, strain SLT2, active compounds read low 1 and 0.987 | locus YHR079C, strain IRE1 (second series), active compounds read low 0.994 | locus YHR079C, strain IRE1, active compounds read low 0.989 | locus YHR094C, strain hxt1, active compounds read low 0.993 | locus YHR129C, strain ARP1, active compounds read low 1.01 | locus YHR142W, strain chs7, active compounds read low 0.994 | locus YHR200W, strain rpn10, active compounds read low 1.01 | locus YIL066C, strain RNR3, active compounds read low 1.02 | locus YIL073C, strain SPO22, active compounds read low 0.991 | locus YIL125W, strain kgd1, active compounds read low 0.995 | locus YIR030C, strain dcg1, active compounds read low 1 | locus YJL092W, strain hpr5, active compounds read low 0.994 | locus YJL095W, strain BCK1 (second series), active compounds read low 1 | locus YJL095W, strain BCK1, active compounds read low 1.01 and 0.979 | locus YJL115W, strain asf1, active compounds read low 1 | locus YJL129C, strain trk1, active compounds read low 0.989 | locus YJL134W, strain LCB3, active compounds read low 1.01 | locus YJL154C, strain vps35, active compounds read low 1 | locus YJL164C, strain tpk1, active compounds read low 0.998 | locus YJL166W, strain qcr8, active compounds read low 0.997 | locus YJL168C, strain set2, active compounds read low 1 | locus YJL187C, strain SWE1 (second series), active compounds read low 1.01 | locus YJL187C, strain SWE1, active compounds read low 0.999
